This is an account of results in ChEMBL document CHEMBL3988442, “University of Dundee, Small-Polar-MMV Screening Library” (2021).

The assay concerns the target AMP-activated protein kinase, AMPK (Homo sapiens) (UniProt P54646+O43741+P54619+Q9UGJ0+Q9Y478+Q13131+Q9UGI9). In words: AMP-dependent Kinase enzyme assay. An in vitro enzyme assay that detects ADP turnover that is directly proportional to AMPK activity. This uses naive AMPK that is activated during the assay with MK-8722. The class given is functional. Further details: scale not given: direction of the effect not stated beside the values. As to conditions: 30 µM.
`COC1CCN(c2ccc(F)cc2CN(C)C(=O)c2cc[nH]n2)CC1`: the Percent Effect is 12.3%.
In the case of `CCCc1nnc(N2CCC(N3CCCC(O)C3)CC2)o1` (stereo not given) it was 4.12%; in that of `Cc1nc(CNCc2cccc(OC34CCCN(CC3)C4)c2)n[nH]1` (stereo not given), -7.43%; in that of `CN(Cc1cc(Cl)c2c(c1)OCO2)Cc1cscn1`, -12.9%.
To `CN1CCOC(CNC(=O)CCCc2ccccc2)C1` (stereo not given) belongs -9.04%; to `O=C1CCCCCN1Cc1cccc(OC(F)F)c1`, 3.82%.
To `Cc1cc(CN(C)C(=O)Nc2ccccc2C)no1` belongs 9.79%; to `c1cc(NCc2ccsc2)cc(-c2nnc[nH]2)c1`, 14.3%; to `CC(C)(N)C(=O)N1CCCC(C(=O)c2ccc(C(C)(C)C)cc2)C1` (stereo not given), 17.9%.
As to `CCCN(CC(=O)NC)C(=O)c1ccc(-c2nc(C)cs2)cc1`, the Percent Effect came to 1.67%.
To `CC(C)OCCN1CCC(Nc2ncccn2)CC1` belongs -1.19%.
In the case of `NC1CCc2nc(-c3ccncc3)nc(Nc3cccc(F)c3)c2C1` (stereo not given) it was -70.9%.
To `COCCCNC(=O)Nc1c(C)cccc1C(C)C` belongs 7.47%; to `CCCc1cc(=O)[nH]c(-n2nc(-c3cccs3)cc2N)n1`, -6.1%; to `CC(C)COc1cncc(N2CCCN(CC(F)(F)F)CC2)n1`, 3.81%.
On to `COC(=O)c1ncccc1N1CCCCC1`, for which the Percent Effect was found to be 2.81%.
Take `CN(C)CCN(Cc1ccc(Cl)cc1)C(=O)c1ccn(C)c(=O)c1`: the Percent Effect was 6.12%.
To `COC(=O)c1ccoc1CN(C)CC(=O)NC1CC1` belongs -3.6%; to `Cc1nc2c(c(NC(C)c3nnn[nH]3)n1)Cc1ccccc1OC2` (stereo not given), -6.31%.
For the compound `O=S(=O)(NC1CCOC1)c1ccc(C(F)(F)F)nc1` (stereo not given), the Percent Effect was 6.19%.
